Results as given in PubChem BioAssay AID1159580 (chemical genetic matrix, 2015).
“And” between values parts separate entries of the source, which are not always exact repeats. Equal values may be shown once. Out of some 5,500 compounds screened, about 2,000 (36%) were called active. Inconclusive results (about 18%) are left out. Rule as the data show it: active = normalized growth mostly below about 0.91 (no sharp cut-off); inconclusive = no clear call, values can overlap the other calls; inactive = mostly above about 0.92. Some of the results follow.

Assay: chemical genetic growth profiling, strain panel (AID 1159580);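 also: tested at 20 µM; growth read once vehicle control cultures reached saturation at 30 °C; 1 = growth at the plate median or of vehicle wells; lower values mean less growth of the strain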
Conditions: S. cerevisiae deletion strains, growth OD

Measured: normalized growth

CC1CC[C@@]2(OC1)O[C@H]1CC3C4CC[C@@H]5C[C@@H](O)CC[C@]5(C)C4CC[C@]3(C)[C@H]1[C@@H]2C (stereo partly specified)
active: locus YDR195W, strain ref2 1.17 [resistant] | locus YEL037C, strain rad23, stronger effect = lower value 1.2 [resistant] | locus YER111C, strain swi4, stronger effect = lower value 1.28 [resistant] | locus YHR142W, strain chs7, stronger effect = lower value 1.18 [resistant] | locus YJL154C, strain vps35, stronger effect = lower value 1.11 [resistant]
inactive: locus YAL013W, strain DEP1, stronger effect = lower value 1.03 | locus YAL021C, strain ccr4, stronger effect = lower value 1.05 | locus YAL026C, strain drs2, stronger effect = lower value 1.02 | locus YAL030W, strain snc1, stronger effect = lower value 1.03 | locus YBL061C, strain skt5, stronger effect = lower value 1.02 | locus YBR009C, strain hhf1, stronger effect = lower value 1.01 | locus YBR021W, strain FUR4, stronger effect = lower value 1.02 | locus YBR023C, strain chs3, stronger effect = lower value 1.05 | locus YBR171W, strain sec66, stronger effect = lower value 1.04 | locus YBR229C, strain ROT2, stronger effect = lower value 1.01 | locus YBR231C, strain swc5, stronger effect = lower value 1.02 | locus YBR279W, strain paf1, stronger effect = lower value 1.02 | locus YCL011C, strain gbp2, stronger effect = lower value 1.06 | locus YCL016C, strain dcc1, stronger effect = lower value 1.02 | locus YCL029C, strain bik1, stronger effect = lower value 1.01 | locus YCL061C, strain MRC1, stronger effect = lower value 1.02 | locus YCL069W, strain vba3, stronger effect = lower value 1.05 | locus YCR088W, strain abp1, stronger effect = lower value 1.03 | locus YDL005C, strain med2, stronger effect = lower value 1.03 | locus YDL035C, strain GPR1, stronger effect = lower value 1.07 | locus YDL040C, strain nat1, stronger effect = lower value 1.02 | locus YDL074C, strain BRE1, stronger effect = lower value 1.11 | locus YDL101C, strain DUN1, stronger effect = lower value 1.02 | locus YDL134C, strain PPH21, stronger effect = lower value 1.03 | locus YDL185W, strain tfp1, stronger effect = lower value 1 | locus YDL192W, strain arf1, stronger effect = lower value 1.01 | locus YDR001C, strain nth1, stronger effect = lower value 1.05 | locus YDR069C, strain doa4, stronger effect = lower value 1.06 | locus YDR101C, strain arx1, stronger effect = lower value 1.01 | locus YDR137W, strain rgp1, stronger effect = lower value 0.984 | locus YDR150W, strain NUM1, stronger effect = lower value 1.03 | locus YDR159W, strain sac3, stronger effect = lower value 1.01 | locus YDR162C, strain NBP2, stronger effect = lower value 1.04 | locus YDR297W, strain sur2, stronger effect = lower value 1.02 | locus YDR318W, strain mcm21, stronger effect = lower value 1.01 | locus YDR334W, strain swr1, stronger effect = lower value 1.05 | locus YDR335W, strain msn5, stronger effect = lower value 1.06 | locus YDR388W, stronger effect = lower value 1.02 | locus YDR392W, strain spt3, stronger effect = lower value 1.03 | locus YDR502C, strain sam2, stronger effect = lower value 0.997 | locus YEL003W, strain gim4, stronger effect = lower value 1.08 | locus YEL061C, strain CIN8 (second series), stronger effect = lower value 1.08 | locus YER015W, strain faa2, stronger effect = lower value 1.03 | locus YER016W, strain bim1, stronger effect = lower value 1.02 | locus YER110C, stronger effect = lower value 0.997 | locus YER155C, strain BEM2 (second series), stronger effect = lower value 1.09 | locus YER155C, strain BEM2, stronger effect = lower value 1 | locus YER167W, strain BCK2, stronger effect = lower value 1.02 | locus YFR010W, strain ubp6, stronger effect = lower value 1.06 | locus YGL078C, strain dbp3, stronger effect = lower value 1.02 | locus YGL086W, strain mad1, stronger effect = lower value 1 | locus YGL167C, strain pmr1, stronger effect = lower value 1.02 | locus YGL173C, strain kem1, stronger effect = lower value 1.02 | locus YGL227W, strain vid30, stronger effect = lower value 1.03 | locus YGL240W, strain doc1, stronger effect = lower value 1.02 | locus YGL248W, strain PDE1, stronger effect = lower value 1.06 | locus YGL253W, strain hxk2, stronger effect = lower value 1.07 | locus YGR135W, strain pre9, stronger effect = lower value 1.01 | locus YGR252W, strain gcn5, stronger effect = lower value 1.05 | locus YHR013C, strain ard1, stronger effect = lower value 1.04 | locus YHR027C, strain rpn1, stronger effect = lower value 1.03 | locus YHR030C, strain SLT2, stronger effect = lower value 0.965 | locus YHR079C, strain IRE1 (second series), stronger effect = lower value 0.993 | locus YHR079C, strain IRE1, stronger effect = lower value 0.97 | locus YHR094C, strain hxt1, stronger effect = lower value 1.01 | locus YHR129C, strain ARP1, stronger effect = lower value 1.05 | locus YIL066C, strain RNR3, stronger effect = lower value 1.03 | locus YIL073C, strain SPO22, stronger effect = lower value 1.12 | locus YIL125W, strain kgd1, stronger effect = lower value 0.999 | locus YIR030C, strain dcg1, stronger effect = lower value 1 | locus YJL092W, strain hpr5, stronger effect = lower value 1.02 | locus YJL095W, strain BCK1 (second series), stronger effect = lower value 1.01 | locus YJL095W, strain BCK1, stronger effect = lower value 1.06 and 0.993 | locus YJL115W, strain asf1, stronger effect = lower value 1.03 | locus YJL134W, strain LCB3, stronger effect = lower value 1.02 | locus YJL164C, strain tpk1, stronger effect = lower value 1.02 | locus YJL166W, strain qcr8, stronger effect = lower value 1.02 | locus YJL168C, strain set2, stronger effect = lower value 0.988 | locus YJL187C, strain SWE1 (second series), stronger effect = lower value 1.04 | locus YJL187C, strain SWE1, stronger effect = lower value 1.01 | locus YJR043C, strain POL32, stronger effect = lower value 1.05
